Drawing on PMC7862700, “An all-to-all approach to the identification of sequence-specific readers for epigenetic DNA modifications on cytosine”, this text covers binding signal for one sequence.

What all share (assay): DAPPL (digital affinity profiling via proximity ligation, sequencing); 10 mM Tris-HCl pH 7.5, 50 mM NaCl, 1 mM DTT, 4% glycerol, room temperature, 30 min; GST-TFs on glutathione beads, 16-mer random dsDNA library, 0.1% formaldehyde crosslink after washing; high values mean tight binding
One assay addresses T1, FEV (Homo sapiens, UniProt Q99581 1-238).
T1 sequence: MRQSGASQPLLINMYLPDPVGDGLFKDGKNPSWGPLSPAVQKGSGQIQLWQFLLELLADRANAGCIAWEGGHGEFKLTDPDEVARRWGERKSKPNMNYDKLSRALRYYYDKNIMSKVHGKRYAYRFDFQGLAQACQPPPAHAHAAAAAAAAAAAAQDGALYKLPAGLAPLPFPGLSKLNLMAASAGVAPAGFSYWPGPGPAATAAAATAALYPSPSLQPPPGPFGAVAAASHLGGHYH
The conditions noted are these: protein: recombinant; tags: N-terminal GST; dsDNA, one strand shown. Summed up: (§1)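 A tag-only sample was pooled with DNA-barcoded human transcription factors that had been expressed in yeast as GST fusions and captured on glutathione beads. The pools were incubated for 30 min at room temperature with 200 nmole of a random double-stranded 16-mer DNA library in Tris/NaCl/DTT/glycerol buffer, then washed, crosslinked with 0.1% formaldehyde, proximity-ligated (BsaI/T4 ligase, 1 h, 37 °C), PCR-amplified and sequenced on an Illumina NextSeq500. Binding signal is each hexamer's read frequency for a factor divided by its frequency for the tag-only sample.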

The next assay deals with ETV5 (Homo sapiens, UniProt P41161 1-510). The conditions noted are these: protein: recombinant; tags: N-terminal GST; dsDNA, one strand shown. Summed up:
as §1

In another assay the target is HSF1 (Homo sapiens, UniProt Q00613 1-529). The conditions noted are these: protein: recombinant; tags: N-terminal GST; chain copies: 3; dsDNA, one strand shown. Summed up:
as §1

For the next assay, the target named is T2, SPIC (Homo sapiens, UniProt Q8N5J4 1-248).
T2 sequence: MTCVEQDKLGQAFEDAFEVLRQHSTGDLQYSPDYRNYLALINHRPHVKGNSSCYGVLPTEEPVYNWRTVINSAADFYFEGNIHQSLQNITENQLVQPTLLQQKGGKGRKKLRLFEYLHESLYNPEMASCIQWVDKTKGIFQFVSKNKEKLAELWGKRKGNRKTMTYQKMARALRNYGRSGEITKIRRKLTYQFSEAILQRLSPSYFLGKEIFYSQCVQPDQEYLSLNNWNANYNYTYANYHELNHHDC
The conditions noted are these: protein: recombinant; tags: N-terminal GST; dsDNA, one strand shown. The method, boiled down:
as §1

The next assay concerns the target ELF4 (Homo sapiens, UniProt Q99607 1-663). The conditions noted are these: protein: recombinant; tags: N-terminal GST; dsDNA, one strand shown. Summed up:
as §1

For another assay, the target named is T3, ELK4 (Homo sapiens, UniProt P28324-2 1-405).
T3 sequence: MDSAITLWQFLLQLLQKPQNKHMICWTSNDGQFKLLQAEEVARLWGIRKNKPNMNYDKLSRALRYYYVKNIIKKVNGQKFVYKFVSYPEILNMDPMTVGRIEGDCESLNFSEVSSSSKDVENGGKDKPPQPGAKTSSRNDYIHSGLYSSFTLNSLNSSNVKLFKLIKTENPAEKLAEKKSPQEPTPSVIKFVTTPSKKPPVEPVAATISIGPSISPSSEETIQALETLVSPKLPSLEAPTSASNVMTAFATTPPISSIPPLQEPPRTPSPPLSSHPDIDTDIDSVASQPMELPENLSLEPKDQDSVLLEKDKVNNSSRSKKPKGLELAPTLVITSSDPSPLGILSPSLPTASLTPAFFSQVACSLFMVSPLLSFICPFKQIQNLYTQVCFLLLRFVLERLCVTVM
The conditions noted are these: protein: recombinant; tags: N-terminal GST; dsDNA, one strand shown. The method, boiled down: as §1

A further assay concerns the target T4, ETV2 (Homo sapiens, UniProt O00321 1-342).
T4 sequence: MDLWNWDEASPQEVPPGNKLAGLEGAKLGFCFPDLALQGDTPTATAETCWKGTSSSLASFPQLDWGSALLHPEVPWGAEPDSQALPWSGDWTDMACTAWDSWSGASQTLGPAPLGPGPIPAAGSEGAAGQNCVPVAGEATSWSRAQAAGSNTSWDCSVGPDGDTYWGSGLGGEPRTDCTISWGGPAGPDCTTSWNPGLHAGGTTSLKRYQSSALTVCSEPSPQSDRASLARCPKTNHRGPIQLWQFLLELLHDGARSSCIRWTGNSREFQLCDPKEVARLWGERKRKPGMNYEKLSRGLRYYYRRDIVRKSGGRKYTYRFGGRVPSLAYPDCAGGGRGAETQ
The conditions noted are these: protein: recombinant; tags: N-terminal GST; dsDNA, one strand shown. Summed up: as §1

The next assay addresses T5, ELF3 (Homo sapiens, UniProt P78545 1-371).
T5 sequence: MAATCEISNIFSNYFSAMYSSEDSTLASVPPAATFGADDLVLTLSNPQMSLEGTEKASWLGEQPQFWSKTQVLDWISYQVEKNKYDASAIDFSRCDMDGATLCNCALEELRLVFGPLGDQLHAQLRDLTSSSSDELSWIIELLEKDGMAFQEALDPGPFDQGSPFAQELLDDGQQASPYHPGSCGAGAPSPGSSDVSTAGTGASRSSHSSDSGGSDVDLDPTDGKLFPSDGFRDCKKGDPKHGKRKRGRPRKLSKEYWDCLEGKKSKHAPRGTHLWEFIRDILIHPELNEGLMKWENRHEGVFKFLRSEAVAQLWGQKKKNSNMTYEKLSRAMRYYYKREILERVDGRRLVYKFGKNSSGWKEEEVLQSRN
The conditions noted are these: protein: recombinant; tags: N-terminal GST; dsDNA, one strand shown. Summed up:
as §1

For another assay, the target named is CRX (Homo sapiens, UniProt O43186 1-299). The conditions noted are these: protein: recombinant; tags: N-terminal GST; dsDNA, one strand shown. Summed up:
as §1

In another assay the target is ETV1 (Homo sapiens, UniProt P50549 1-477). The conditions noted are these: protein: recombinant; tags: N-terminal GST; dsDNA, one strand shown. Summed up: as §1
Chain of ETV1 (P50549 whole entry): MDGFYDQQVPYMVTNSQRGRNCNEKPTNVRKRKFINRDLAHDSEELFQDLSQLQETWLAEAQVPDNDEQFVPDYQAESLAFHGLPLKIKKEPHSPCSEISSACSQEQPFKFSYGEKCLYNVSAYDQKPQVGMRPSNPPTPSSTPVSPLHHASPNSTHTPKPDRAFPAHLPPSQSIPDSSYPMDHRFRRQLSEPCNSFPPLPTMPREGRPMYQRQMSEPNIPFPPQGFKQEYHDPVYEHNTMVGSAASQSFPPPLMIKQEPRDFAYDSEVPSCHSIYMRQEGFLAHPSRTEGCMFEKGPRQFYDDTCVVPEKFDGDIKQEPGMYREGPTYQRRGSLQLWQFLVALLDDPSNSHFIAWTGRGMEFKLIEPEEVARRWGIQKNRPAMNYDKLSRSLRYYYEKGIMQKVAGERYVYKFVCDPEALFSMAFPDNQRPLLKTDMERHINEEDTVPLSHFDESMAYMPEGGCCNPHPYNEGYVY
In another assay the target is T6, ERF (Homo sapiens, UniProt P50548 1-548).
T6 sequence: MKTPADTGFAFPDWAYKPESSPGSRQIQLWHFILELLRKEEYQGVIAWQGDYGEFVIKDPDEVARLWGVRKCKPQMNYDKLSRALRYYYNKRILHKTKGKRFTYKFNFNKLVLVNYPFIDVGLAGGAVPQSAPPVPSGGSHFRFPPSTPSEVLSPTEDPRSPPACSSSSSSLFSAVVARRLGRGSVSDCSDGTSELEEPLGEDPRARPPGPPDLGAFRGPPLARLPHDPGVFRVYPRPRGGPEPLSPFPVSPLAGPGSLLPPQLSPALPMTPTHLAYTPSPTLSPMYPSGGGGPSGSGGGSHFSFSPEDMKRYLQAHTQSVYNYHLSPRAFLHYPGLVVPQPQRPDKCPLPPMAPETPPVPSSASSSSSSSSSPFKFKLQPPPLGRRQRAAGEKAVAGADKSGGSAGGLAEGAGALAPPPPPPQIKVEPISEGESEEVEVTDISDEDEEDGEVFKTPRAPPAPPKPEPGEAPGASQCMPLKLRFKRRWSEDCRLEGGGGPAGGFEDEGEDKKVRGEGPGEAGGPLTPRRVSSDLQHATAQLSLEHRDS
The conditions noted are these: protein: recombinant; tags: N-terminal GST; dsDNA, one strand shown. Summed up:
as §1

For the next assay, the target named is T7, ETV3L (Homo sapiens, UniProt Q6ZN32 1-361).
T7 sequence: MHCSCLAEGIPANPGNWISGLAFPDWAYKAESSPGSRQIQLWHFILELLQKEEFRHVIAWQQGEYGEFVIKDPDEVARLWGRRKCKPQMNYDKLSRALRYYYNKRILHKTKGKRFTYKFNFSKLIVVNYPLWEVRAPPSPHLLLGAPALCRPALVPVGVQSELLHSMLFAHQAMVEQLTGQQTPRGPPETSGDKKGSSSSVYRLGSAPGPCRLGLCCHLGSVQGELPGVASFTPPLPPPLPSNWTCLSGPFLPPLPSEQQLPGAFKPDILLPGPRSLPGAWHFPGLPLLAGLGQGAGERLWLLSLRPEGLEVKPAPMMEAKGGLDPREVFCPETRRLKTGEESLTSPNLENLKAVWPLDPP
The conditions noted are these: protein: recombinant; tags: N-terminal GST; dsDNA, one strand shown. Summed up:
as §1

A further assay has as its target T8, ETS2 (Homo sapiens, UniProt P15036 1-469).
T8 sequence: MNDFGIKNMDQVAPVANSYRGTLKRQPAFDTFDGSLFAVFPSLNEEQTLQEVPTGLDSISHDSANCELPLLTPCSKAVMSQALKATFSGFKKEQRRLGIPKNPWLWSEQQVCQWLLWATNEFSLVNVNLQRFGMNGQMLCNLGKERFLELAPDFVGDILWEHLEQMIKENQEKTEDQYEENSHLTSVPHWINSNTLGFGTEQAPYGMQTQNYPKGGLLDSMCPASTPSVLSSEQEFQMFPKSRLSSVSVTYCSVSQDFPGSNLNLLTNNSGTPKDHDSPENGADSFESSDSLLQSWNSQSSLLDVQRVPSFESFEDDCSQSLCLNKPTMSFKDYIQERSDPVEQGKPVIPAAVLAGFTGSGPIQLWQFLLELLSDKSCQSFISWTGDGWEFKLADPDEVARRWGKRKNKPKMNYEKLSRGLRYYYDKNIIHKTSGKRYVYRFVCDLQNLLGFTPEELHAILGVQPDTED
The conditions noted are these: protein: recombinant; tags: N-terminal GST; dsDNA, one strand shown. The method, boiled down: as §1

A further assay deals with T9, SPDEF (Homo sapiens, UniProt O95238 1-335).
T9 sequence: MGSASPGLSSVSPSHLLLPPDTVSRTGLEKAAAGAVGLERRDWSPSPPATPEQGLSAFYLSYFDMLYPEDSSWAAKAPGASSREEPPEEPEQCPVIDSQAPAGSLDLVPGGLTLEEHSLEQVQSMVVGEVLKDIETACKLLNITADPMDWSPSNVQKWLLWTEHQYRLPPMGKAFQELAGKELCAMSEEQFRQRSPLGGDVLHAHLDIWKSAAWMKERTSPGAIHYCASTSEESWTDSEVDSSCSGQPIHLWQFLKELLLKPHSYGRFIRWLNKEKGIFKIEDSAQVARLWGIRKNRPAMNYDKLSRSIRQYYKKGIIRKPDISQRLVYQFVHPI
The conditions noted are these: protein: recombinant; tags: N-terminal GST; dsDNA, one strand shown. Summed up: as §1

The target of a further assay is T10, ETV7 (Homo sapiens, UniProt Q9Y603 1-341).
T10 sequence: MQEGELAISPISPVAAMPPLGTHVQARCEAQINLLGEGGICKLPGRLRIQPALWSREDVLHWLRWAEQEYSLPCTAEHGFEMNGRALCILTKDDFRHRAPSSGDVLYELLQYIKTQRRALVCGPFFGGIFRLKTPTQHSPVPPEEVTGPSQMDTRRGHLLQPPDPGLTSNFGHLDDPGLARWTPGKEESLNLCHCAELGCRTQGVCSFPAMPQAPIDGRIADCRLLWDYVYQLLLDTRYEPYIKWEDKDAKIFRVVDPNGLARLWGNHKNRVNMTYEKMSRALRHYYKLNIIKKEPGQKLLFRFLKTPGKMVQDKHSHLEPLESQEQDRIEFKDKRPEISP
The conditions noted are these: protein: recombinant; tags: N-terminal GST; dsDNA, one strand shown. The method, boiled down: as §1

The target in the next assay is T11, ELF5 (Homo sapiens, UniProt Q9UKW6-2 1-255).
T11 sequence: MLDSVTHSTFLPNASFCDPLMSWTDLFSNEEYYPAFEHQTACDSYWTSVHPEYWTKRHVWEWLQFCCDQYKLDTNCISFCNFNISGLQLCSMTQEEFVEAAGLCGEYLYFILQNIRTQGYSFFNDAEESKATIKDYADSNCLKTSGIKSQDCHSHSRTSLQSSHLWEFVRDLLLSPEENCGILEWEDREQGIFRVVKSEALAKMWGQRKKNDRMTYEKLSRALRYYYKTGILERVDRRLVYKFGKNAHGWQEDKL
The conditions noted are these: protein: recombinant; tags: N-terminal GST; dsDNA, one strand shown. The method, boiled down:
as §1

In another assay the target is T12, ETV3 (Homo sapiens, UniProt P41162-2 1-143).
T12 sequence: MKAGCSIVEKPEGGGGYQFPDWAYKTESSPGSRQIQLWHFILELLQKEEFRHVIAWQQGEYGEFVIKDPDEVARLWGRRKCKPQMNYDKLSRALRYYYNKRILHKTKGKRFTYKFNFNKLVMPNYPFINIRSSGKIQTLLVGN
The conditions noted are these: protein: recombinant; tags: N-terminal GST; dsDNA, one strand shown. Summed up:
as §1

The next assay addresses ETV6 (Homo sapiens, UniProt P41212 1-452). The conditions noted are these: protein: recombinant; tags: N-terminal GST; dsDNA, one strand shown. The method, boiled down: as §1

Chain of ETV5 (P41161 whole entry): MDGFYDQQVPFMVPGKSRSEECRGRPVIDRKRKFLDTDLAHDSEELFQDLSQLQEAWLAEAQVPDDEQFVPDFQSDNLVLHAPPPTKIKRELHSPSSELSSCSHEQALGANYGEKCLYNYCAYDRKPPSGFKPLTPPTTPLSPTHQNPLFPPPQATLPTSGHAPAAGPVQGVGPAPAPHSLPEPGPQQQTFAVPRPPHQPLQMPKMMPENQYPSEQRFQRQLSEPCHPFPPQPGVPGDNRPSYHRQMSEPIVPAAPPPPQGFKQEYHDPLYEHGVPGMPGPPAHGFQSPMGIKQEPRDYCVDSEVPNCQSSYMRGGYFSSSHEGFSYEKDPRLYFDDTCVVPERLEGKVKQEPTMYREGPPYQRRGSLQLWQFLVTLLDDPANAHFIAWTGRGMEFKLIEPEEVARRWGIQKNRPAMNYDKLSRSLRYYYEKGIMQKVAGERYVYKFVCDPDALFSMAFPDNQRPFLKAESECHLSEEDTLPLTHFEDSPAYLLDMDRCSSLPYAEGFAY
Chain of HSF1 (Q00613 whole entry): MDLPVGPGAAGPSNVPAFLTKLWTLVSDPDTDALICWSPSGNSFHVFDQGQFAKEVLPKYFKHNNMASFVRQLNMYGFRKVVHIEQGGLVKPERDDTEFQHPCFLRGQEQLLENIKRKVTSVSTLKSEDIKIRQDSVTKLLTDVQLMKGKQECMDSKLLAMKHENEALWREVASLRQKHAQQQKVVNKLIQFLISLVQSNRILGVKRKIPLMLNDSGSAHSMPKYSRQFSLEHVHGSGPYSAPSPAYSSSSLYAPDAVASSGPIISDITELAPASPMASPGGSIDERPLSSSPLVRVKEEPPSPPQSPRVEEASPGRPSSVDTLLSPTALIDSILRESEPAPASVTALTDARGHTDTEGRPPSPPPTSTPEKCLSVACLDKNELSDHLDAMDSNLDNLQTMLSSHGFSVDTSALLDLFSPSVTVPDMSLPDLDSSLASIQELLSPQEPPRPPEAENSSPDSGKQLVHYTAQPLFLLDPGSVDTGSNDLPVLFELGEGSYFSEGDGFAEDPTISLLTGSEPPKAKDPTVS
Chain of ETV6 (P41212 whole entry): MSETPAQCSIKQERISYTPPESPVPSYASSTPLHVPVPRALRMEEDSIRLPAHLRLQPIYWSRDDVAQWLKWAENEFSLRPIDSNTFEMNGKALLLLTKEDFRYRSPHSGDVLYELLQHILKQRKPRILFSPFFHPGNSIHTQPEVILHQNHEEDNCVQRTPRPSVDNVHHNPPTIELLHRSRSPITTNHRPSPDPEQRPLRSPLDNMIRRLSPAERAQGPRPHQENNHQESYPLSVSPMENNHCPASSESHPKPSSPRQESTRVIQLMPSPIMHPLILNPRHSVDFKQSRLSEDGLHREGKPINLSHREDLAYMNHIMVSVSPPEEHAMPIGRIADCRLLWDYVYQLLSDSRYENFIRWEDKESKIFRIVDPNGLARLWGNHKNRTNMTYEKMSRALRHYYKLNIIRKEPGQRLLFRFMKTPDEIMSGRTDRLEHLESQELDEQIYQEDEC
Chain of ELF4 (Q99607 whole entry): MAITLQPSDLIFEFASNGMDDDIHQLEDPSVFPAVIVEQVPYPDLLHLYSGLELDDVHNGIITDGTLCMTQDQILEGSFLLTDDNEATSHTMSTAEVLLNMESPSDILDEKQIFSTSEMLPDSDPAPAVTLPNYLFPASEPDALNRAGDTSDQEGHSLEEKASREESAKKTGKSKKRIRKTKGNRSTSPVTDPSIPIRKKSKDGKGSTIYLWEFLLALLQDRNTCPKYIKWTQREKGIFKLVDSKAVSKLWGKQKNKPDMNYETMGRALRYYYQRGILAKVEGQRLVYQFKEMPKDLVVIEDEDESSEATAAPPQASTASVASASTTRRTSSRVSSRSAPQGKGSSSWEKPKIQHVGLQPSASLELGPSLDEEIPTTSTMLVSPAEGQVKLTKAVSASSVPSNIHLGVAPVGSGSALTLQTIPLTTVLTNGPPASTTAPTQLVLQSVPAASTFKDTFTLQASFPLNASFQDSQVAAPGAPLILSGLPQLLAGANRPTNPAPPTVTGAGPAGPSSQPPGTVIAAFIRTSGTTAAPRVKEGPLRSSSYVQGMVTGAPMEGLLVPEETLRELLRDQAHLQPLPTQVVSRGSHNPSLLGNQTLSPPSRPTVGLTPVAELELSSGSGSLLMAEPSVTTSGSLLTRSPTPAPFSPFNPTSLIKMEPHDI
Chain of CRX (O43186 whole entry): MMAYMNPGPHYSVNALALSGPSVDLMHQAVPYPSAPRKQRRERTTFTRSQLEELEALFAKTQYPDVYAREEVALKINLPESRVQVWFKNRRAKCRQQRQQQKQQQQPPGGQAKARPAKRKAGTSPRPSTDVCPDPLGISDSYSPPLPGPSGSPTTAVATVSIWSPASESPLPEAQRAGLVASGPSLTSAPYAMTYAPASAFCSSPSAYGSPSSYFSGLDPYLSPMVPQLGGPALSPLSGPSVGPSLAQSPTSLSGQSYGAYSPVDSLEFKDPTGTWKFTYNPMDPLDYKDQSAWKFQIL

On to TAATCA, for which the binding signal with FEV was 1.13 fold enrichment (6-mer frequency, TF over GST control); with ETV5 it was 1.18 fold enrichment (6-mer frequency, TF over GST control); in the assay with HSF1 it was 1.64 fold enrichment (6-mer frequency, TF over GST control); with SPIC, 1.26 fold enrichment (6-mer frequency, TF over GST control); with ELF4, 1.11 fold enrichment (6-mer frequency, TF over GST control); in the assay with ELK4, 1.32 fold enrichment (6-mer frequency, TF over GST control). Besides, the binding signal was 1.27 fold enrichment (6-mer frequency, TF over GST control) in the assay with ETV2; 1.18 fold enrichment (6-mer frequency, TF over GST control) in the assay with ELF3; 2.51 fold enrichment (6-mer frequency, TF over GST control) with CRX; 1.14 fold enrichment (6-mer frequency, TF over GST control) in the assay with ETV1; 1.09 fold enrichment (6-mer frequency, TF over GST control) in the assay with ERF; 1.12 fold enrichment (6-mer frequency, TF over GST control) with ETV3L. In addition, the binding signal with ETS2 was 1.14 fold enrichment (6-mer frequency, TF over GST control); with SPDEF it was 1.11 fold enrichment (6-mer frequency, TF over GST control); with ETV7 it was 1.1 fold enrichment (6-mer frequency, TF over GST control); with ELF5 it was 1.08 fold enrichment (6-mer frequency, TF over GST control); in the assay with ETV3, 1.15 fold enrichment (6-mer frequency, TF over GST control); with ETV6, 1.18 fold enrichment (6-mer frequency, TF over GST control).
